Source: PubChem BioAssay AID1159580 (chemical genetic matrix, 2015)
Values joined by “and” are separate entries in the source; they are usually repeats but may differ in a detail not shown here. Equal values may be shown once. About 2,000 (36%) of roughly 5,500 compounds were called active. Not shown: some 18% with an inconclusive outcome. No stated cut-off is given here; in the data, active means normalized growth mostly below about 0.91 (no sharp cut-off); inconclusive means no clear call, values can overlap the other calls; inactive means mostly above about 0.92. The list shows a part of the results.

Experiment: chemical genetic growth profiling, strain panel (AID 1159580);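 further: tested at 20 µM; growth read once vehicle control cultures reached saturation at 30 °C; 1 = growth at the plate median or of vehicle wells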
Conditions: S. cerevisiae deletion strains, growth OD

Measured: normalized growth

O=C(O)C1CCCNC1 (stereo not given)
inactive: locus YAL013W, strain DEP1, stronger effect = lower value 1 | locus YAL021C, strain ccr4, stronger effect = lower value 1.01 | locus YAL026C, strain drs2, stronger effect = lower value 1.02 | locus YAL030W, strain snc1, stronger effect = lower value 1.02 | locus YAL040C, strain CLN3, stronger effect = lower value 1 | locus YBL061C, strain skt5, stronger effect = lower value 1.02 | locus YBR009C, strain hhf1, stronger effect = lower value 1.01 | locus YBR021W, strain FUR4, stronger effect = lower value 0.999 | locus YBR023C, strain chs3, stronger effect = lower value 1.01 | locus YBR171W, strain sec66, stronger effect = lower value 1.03 | locus YBR229C, strain ROT2, stronger effect = lower value 1.01 | locus YBR231C, strain swc5, stronger effect = lower value 1.01 | locus YBR279W, strain paf1, stronger effect = lower value 1.01 | locus YCL011C, strain gbp2, stronger effect = lower value 1.01 | locus YCL016C, strain dcc1, stronger effect = lower value 1.01 | locus YCL029C, strain bik1, stronger effect = lower value 1.04 | locus YCL061C, strain MRC1 (second series), stronger effect = lower value 1 | locus YCL061C, strain MRC1, stronger effect = lower value 1.02 | locus YCL069W, strain vba3, stronger effect = lower value 1.02 | locus YCR088W, strain abp1, stronger effect = lower value 1.02 | locus YDL005C, strain med2, stronger effect = lower value 1.02 | locus YDL035C, strain GPR1, stronger effect = lower value 1.01 | locus YDL040C, strain nat1, stronger effect = lower value 1.02 | locus YDL074C, strain BRE1, stronger effect = lower value 1.03 | locus YDL101C, strain DUN1, stronger effect = lower value 1.01 | locus YDL134C, strain PPH21, stronger effect = lower value 1.01 | locus YDL185W, strain tfp1, stronger effect = lower value 1.01 | locus YDL192W, strain arf1, stronger effect = lower value 1.03 | locus YDR001C, strain nth1, stronger effect = lower value 1.02 | locus YDR069C, strain doa4, stronger effect = lower value 1.02 | locus YDR101C, strain arx1, stronger effect = lower value 1.02 | locus YDR137W, strain rgp1, stronger effect = lower value 1.02 | locus YDR150W, strain NUM1, stronger effect = lower value 1.01 | locus YDR159W, strain sac3, stronger effect = lower value 1.02 | locus YDR162C, strain NBP2, stronger effect = lower value 1.01 | locus YDR195W, strain ref2 0.991 | locus YDR297W, strain sur2, stronger effect = lower value 1.02 | locus YDR318W, strain mcm21, stronger effect = lower value 1.03 | locus YDR334W, strain swr1, stronger effect = lower value 1.02 | locus YDR335W, strain msn5, stronger effect = lower value 1.02 | locus YDR388W, stronger effect = lower value 1.02 | locus YDR392W, strain spt3, stronger effect = lower value 1.03 | locus YDR502C, strain sam2, stronger effect = lower value 1.01 | locus YEL003W, strain gim4, stronger effect = lower value 1.03 | locus YEL037C, strain rad23, stronger effect = lower value 1.02 | locus YEL061C, strain CIN8 (second series), stronger effect = lower value 1.02 | locus YEL061C, strain CIN8, stronger effect = lower value 1.01 | locus YER002W, strain NOP16, stronger effect = lower value 1.02 | locus YER015W, strain faa2, stronger effect = lower value 1.02 | locus YER016W, strain bim1, stronger effect = lower value 1.01 | locus YER110C, stronger effect = lower value 1.02 | locus YER111C, strain swi4, stronger effect = lower value 1.02 | locus YER155C, strain BEM2 (second series), stronger effect = lower value 1.02 | locus YER155C, strain BEM2, stronger effect = lower value 1 | locus YER167W, strain BCK2, stronger effect = lower value 1.02 | locus YFR010W, strain ubp6, stronger effect = lower value 1.02 | locus YGL078C, strain dbp3, stronger effect = lower value 1.02 | locus YGL086W, strain mad1, stronger effect = lower value 0.999 | locus YGL167C, strain pmr1, stronger effect = lower value 1.01 | locus YGL173C, strain kem1, stronger effect = lower value 1.02 | locus YGL227W, strain vid30, stronger effect = lower value 1.02 | locus YGL240W, strain doc1, stronger effect = lower value 1.02 | locus YGL248W, strain PDE1, stronger effect = lower value 1.01 | locus YGL253W, strain hxk2, stronger effect = lower value 1.02 | locus YGR078C, strain PAC10, stronger effect = lower value 1.02 and 1.01 | locus YGR135W, strain pre9, stronger effect = lower value 1.03 | locus YGR229C, strain SMI1, stronger effect = lower value 0.999 | locus YGR252W, strain gcn5, stronger effect = lower value 1.01 | locus YHR013C, strain ard1, stronger effect = lower value 1.04 | locus YHR027C, strain rpn1, stronger effect = lower value 1.01 | locus YHR030C, strain SLT2, stronger effect = lower value 1 and 0.996 | locus YHR079C, strain IRE1 (second series), stronger effect = lower value 1.02 | locus YHR079C, strain IRE1, stronger effect = lower value 1.01 | locus YHR094C, strain hxt1, stronger effect = lower value 1.02 | locus YHR129C, strain ARP1, stronger effect = lower value 1.01 | locus YHR142W, strain chs7, stronger effect = lower value 1.01 | locus YHR200W, strain rpn10, stronger effect = lower value 1.01 | locus YIL066C, strain RNR3, stronger effect = lower value 1.01 | locus YIL073C, strain SPO22, stronger effect = lower value 1.1 | locus YIL125W, strain kgd1, stronger effect = lower value 1.02 | locus YIR030C, strain dcg1, stronger effect = lower value 1.03 | locus YJL092W, strain hpr5, stronger effect = lower value 1.02 | locus YJL095W, strain BCK1 (second series), stronger effect = lower value 1.02 | locus YJL095W, strain BCK1, stronger effect = lower value 1.04 and 1 | locus YJL115W, strain asf1, stronger effect = lower value 1.01 | locus YJL129C, strain trk1, stronger effect = lower value 1.04 | locus YJL134W, strain LCB3, stronger effect = lower value 1.01 | locus YJL154C, strain vps35, stronger effect = lower value 1.03 | locus YJL164C, strain tpk1, stronger effect = lower value 1.01 | locus YJL166W, strain qcr8, stronger effect = lower value 1.01 | locus YJL168C, strain set2, stronger effect = lower value 1.02 | locus YJL187C, strain SWE1 (second series), stronger effect = lower value 1.02 | locus YJL187C, strain SWE1, stronger effect = lower value 1.01 | locus YJR043C, strain POL32, stronger effect = lower value 1.01 | locus YJR066W, strain TOR1, stronger effect = lower value 0.923
